# Source: PubChem (National Center for Advancing Translational Sciences (NCATS))
# D2 ag-1: D2 dopamine receptor (human) agonism. P14416. HEK293 T-REx D2 cells, calcium flux agonist mode. activation, % at 2 µM. actives 0.53% (n = 340,000);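 active = activation over 3 SD above normal in the single-dose calcium agonist read, cut at about 30% in these data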; also: 0% is about no effect
# Target sequence (P14416 whole entry, looked up): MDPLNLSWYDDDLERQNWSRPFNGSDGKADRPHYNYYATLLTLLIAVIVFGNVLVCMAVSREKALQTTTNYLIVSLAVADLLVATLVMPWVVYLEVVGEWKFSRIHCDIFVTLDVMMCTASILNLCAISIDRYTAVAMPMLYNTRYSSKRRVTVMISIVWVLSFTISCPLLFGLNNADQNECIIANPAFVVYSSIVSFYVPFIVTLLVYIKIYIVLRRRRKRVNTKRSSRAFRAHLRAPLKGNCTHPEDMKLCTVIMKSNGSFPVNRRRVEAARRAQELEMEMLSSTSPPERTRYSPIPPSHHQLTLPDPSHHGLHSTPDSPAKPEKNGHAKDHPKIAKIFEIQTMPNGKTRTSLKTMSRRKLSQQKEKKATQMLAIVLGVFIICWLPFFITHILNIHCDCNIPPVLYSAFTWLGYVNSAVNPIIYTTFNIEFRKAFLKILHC
#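 Agonism is scored from calcium flux in a force-coupled, inducible HEK293 cell line expressing D2, read kinetically for 180 s after compound addition against dopamine controls.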
# D2 antag: D2 dopamine receptor (human) antagonism; HEK293 TREx D2 cells, calcium flux, dopamine EC80; inhibition, % at 10 µM; actives 2% (n = 340,000); in the data active = inhibition above about 30%; inactive = below that, where a call was filed; also: 0% is about no effect
#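 Read-out: kinetic calcium fluorescence (1 cycle/s) in inducible HEK293 T-REx D2 cells after an EC80 dopamine addition that followed 180 s compound preincubation. Loss of the dopamine response indicates antagonism.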
# D2 PAM-1: human D2 receptor positive allosteric modulation; P14416; DiscoveRx D2 beta-arrestin cells, luminescence, 90 min; 100% = 57 uM dopamine signal; potentiation, % (test concentration not listed); actives 0.23% (n = 360,000); in the data active = potentiation above about 50%; inconclusive = mostly about 30% to 49%
#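 PathHunter D2 cells, attached overnight at 37 deg C, received compound in DMSO plus dopamine at EC20 (50 nM final) for 90 min at 37 deg C. Beta-arrestin recruitment was read as luminescence after 1 h with detection reagent at ambient temperature.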
# D2 ag-2: activates the human D2 dopamine receptor; DiscoveRx PathHunter D2 beta-arrestin, luminescence, 90 min; 100% = 57 uM dopamine signal; P14416; activation, % (concentration not given with the values); actives 0.084% (n = 360,000); in the data active = activation above about 40%; inconclusive = between about 15% and that limit
#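 Agonist mode: compounds alone added to overnight-plated D2 PathHunter cells for 90 min at 37 C, with 57 uM final dopamine (EC100) defining full response. Beta-arrestin recruitment detected by chemiluminescent reagent, read after 1 h at ambient temperature.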
# D2 PAM-2: D2 dopamine receptor (human) potentiation. P14416. HEK293 T-REx D2, calcium flux, EC20 dopamine potentiation. potentiation, % at 10 µM. actives 0.34% (n = 340,000). AID 485347;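 active = potentiation over 3 SD above the plate norm, cut at about 30% in these data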; also: 0% is about no effect
#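 Potentiation of an EC20 dopamine calcium response is measured in a force-coupled, tetracycline-inducible Hek293 Trex D2 line. Compound-only kinetic reads over 180 s flag agonists before dopamine addition.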
# The depositor's hits bear a star; ? = inconclusive; . = not tested or not shown. Hits are enriched below; roughly 2.4% of the tested compounds scored in any of these assays.
SMILES,D2 ag-1,D2 antag,D2 PAM-1,D2 ag-2,D2 PAM-2
CCOc1ccc(Cl)cc1CNCCCSc1nnnn1C,.,.,.,.,-10
COc1ccc2[nH]cc(C(O)CN3CCN(c4ccccc4F)CC3)c2c1 (configuration not stated),13,33*,-16,-3,-13
COc1ccc(NC(=O)C2Cc3c(-c4cccc(F)c4)ccnc3O2)cc1 (configuration not stated),.,.,-13,-2,.
CN1C(=CC=C2C=C(I)C(=O)C(I)=C2)C(C)(C)c2ccccc21,7,15,-1,-2,-4
O=C(O)CCCCCNS(=O)(=O)/C=C/c1ccccc1,0,6,-3,-3,2
O=C(N/N=C/c1ccccc1OC(F)F)C1=COCCO1,1,33*,1,1,-3
COc1cccc(OC)c1OCCN1CCN(C(c2ccccc2)c2ccccc2)CC1,0,-17,-34,-1,-20
COC(=O)c1cccc(-n2cnnn2)c1,0,-7,-14,-4,-3
CCOC(=O)c1oc2ccc(S(=O)(=O)n3nc(-c4ccc(C)cc4)cc3N)cc2c1C,0,35*,0,-30,2
CCCCC(=O)Nc1nc2c(s1)COc1ccccc1-2,3,52*,-4,-1,-5
Cc1nc2ccccc2c2oc(C(=O)N3CC(C)CC(C)C3)cc12 (configuration not stated),-1,4,-3,0,31*
CC(C)CN1CCN(Cc2cccn2-c2ccccn2)CC1CCO (configuration not stated),2,9,-8,-3,8
COc1ccc(F)cc1C(=O)C1CCCN(Cc2ccc(Sc3nncn3C)o2)C1 (configuration not stated),1,31*,-3,-4,-18
CC1Cc2cc(/C(O)=C3/C(=O)C(=O)N(CCCn4ccnc4)C3c3ccc(F)cc3)ccc2O1 (configuration not stated),1,44*,-3,-1,-2
O=[N+]([O-])c1ccc(S(=O)(=O)N2CCC3(CC2)OCCN3S(=O)(=O)c2cccs2)cc1,0,10,72*,14,0
CCN1CCN(c2oc(-c3ccccc3)nc2S(=O)(=O)c2ccc(C)cc2)CC1,0,47*,-36,-1,-24
COCCN(C(=O)Cc1coc2cc(C)c(C)cc12)c1c(N)n(Cc2ccccc2)c(=O)[nH]c1=O,0,4,-6,0,1
OCCOCCN1CCN(C(c2ccccc2)c2ccc(Cl)cc2)CC1 (configuration not stated),2,72*,-36,-4,-29
O=C(c1ccco1)N1CCN(c2c([N+](=O)[O-])nn(-c3ccc(Cl)cc3)[n+]2[O-])CC1,1,12,22,3,4
CCOC(=O)/C=C/C(=O)Nc1ccc(S(=O)(=O)N2CCCCCC2)cc1,0,31*,-5,-3,13
CCc1ccc(C2CC(c3ccccc3)Nc3nc(N)nn32)cc1 (configuration not stated),0,-13,3,7,11
Cc1ccc(C(=O)COC(=O)CCN2C(=O)C3C4C=CC(C5CC45)C3C2=O)cc1 (configuration not stated),0,-17,-8,-4,6
Cc1cc(C)n2nc(C(=O)Nc3c(C)nn(Cc4ccc(F)cc4)c3C)cc2n1,1,51*,-1,12,-2
Cn1c(CN2CCCC2)nc2cc(NS(=O)(=O)c3ccc(Cl)cc3)ccc21,3,69*,-47,-3,-17
Oc1ccc(Nc2nc(-c3ccc4ccccc4c3)cs2)cc1,1,3,.,.,-1
SMILES,D2 ag-1,D2 antag,D2 PAM-1,D2 ag-2,D2 PAM-2
Cc1ccccc1NC(=O)Cn1c(=O)n(Cc2ccc3c(c2)OCO3)c(=O)c2oc3ccccc3c21,1,.,.,.,-1
CN(Cc1ccccc1)Cc1c[nH]c2ccccc12,-1,35*,-45,-4,-23
CSc1cccc(CN2CCN(CCC(C)C)C(CCO)C2)c1 (configuration not stated),1,59*,-23,0,-16
CN1CCN(CCCC(=O)c2ccc(F)cc2)CC1,-1,21,-52,-4,-20
Cc1c(Cl)cccc1NC(=O)CSc1ncccc1C(=O)Oc1ccccc1Cl,0,.,.,.,-4
O=C(Nc1noc2ccccc12)c1ccc(F)cc1,-1,.,.,.,.
CC12CN3CC(C)(CN(C1)C3c1ccccc1F)C2 (configuration not stated),0,-2,-5,-5,-8
O=c1c(O)c(-c2cccs2)oc2ccccc12,42*,-29,6,2,1
COC(=O)c1cc2c(ccn2-c2ccc(F)cc2)n1Cc1ccc(C#N)cc1,6,-5,-5,-3,1
O=C(OCn1nnc2ccccc2c1=O)C1CCN(S(=O)(=O)c2cccs2)CC1,-1,-11,-3,-4,74*
CCOC(=O)Nc1sc(NS(=O)(=O)c2ccccc2)nc1C,0,1,86*,12,-6
O=C(N1CCOCC1)N1CCN(Cc2ccccc2)CC1,1,9,15,-1,-6
OC(CNCC#Cc1ccccc1)c1ccccc1 (configuration not stated),20,39*,-11,1,-5
COc1ccc(CN2C3CCCC2CC(NC(=O)Nc2ccccc2)C3)cc1 (configuration not stated),0,80*,-45,-5,-24
O=S(=O)(c1ccc2nc(-c3ccco3)c(-c3ccco3)nc2c1)N1CCOCC1,-2,-2,56*,4,17
CC1Cc2cc(S(=O)(=O)CCC(=O)Nc3ccc(F)cc3Cl)ccc2N1C(=O)C1CC1 (configuration not stated),.,.,.,.,-6
CSc1ccc(CN2CCC(Cc3ccccc3)CC2)cc1,-1,31*,-83,-2,-17
Cc1onc(-c2ccccc2Cl)c1C(=O)Nc1nnc(-c2cccc([N+](=O)[O-])c2)s1,.,.,-1,1,.
COc1ccc(-c2cc(C(=O)NC3CCCC3)c3ccccc3n2)cc1OC,.,.,0,-2,.
Cc1cs/c(=N\N=C\c2ccccc2)n1Cc1ccco1,1,1,2,-1,-4
O=C(C1CC1)N1CCc2cc(Br)cc(S(=O)(=O)NCCN3CCOCC3)c21,0,40*,-9,0,-16
COCCCNC(=O)Cn1cnc2sc(C)c(S(=O)(=O)N3CCC(C)CC3)c2c1=O,.,.,.,.,-2
Cn1nnnc1SCC(=O)Nc1nc2c(F)c(F)c(F)cc2s1,.,.,0,-3,.
C/C(=N\NC(N)=O)c1cc(Cl)cc(Cl)c1O,1,54*,-7,6,-26
